About 1,000 (0.29%) of roughly 340,000 compounds were called active.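 The calls were made as follows: active = mean replicate activation score at least 90 and every replicate individually at or above 90; inconclusive = only one of the two criteria met; inactive = neither criterion met.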 For the sample, actives were picked, then their nearest neighbours and some compounds at random.
Test: miR-122 Renilla sensor signal increase in Huh7, primary screen, miR-122 inhibitor project, cell-based, single point, plate reader (AID 602342);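 also: higher luciferase means less miR-122 activity so hits act as miR-122 inhibitors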
Conditions: Huh7 miR-122 Renilla luciferase sensor, 48 h, active compounds read high; at 12.5 µM unless noted

| SMILES | activation (reporter increase) |
| --- | --- |
| C[C@]12CCC3C(CC[C@H]4C[C@@H](O)CC[C@]34C)C1C[C@@H](O)[C@H]2O (stereo not given in full) | -6.69% (inactive) |
| COC(=O)[C@H]1[C@H](CO)[C@H]2Cn3c(ccc(-c4ccccc4F)c3=O)[C@@H]1N2C(=O)C1CCC1 | 3% [at 16.7 µM] (inactive) |
| COc1ccc(-n2nnnc2C(c2cccc3ccccc23)N2CCC(n3c(=O)[nH]c4ccccc43)CC2)cc1 (stereo not given) | -6.36% (inactive) |
| C[C@]12CC[C@H](O)C[C@H]1CC[C@@H]1C2CC[C@]2(C)[C@@H](C3=CC(=O)OC3)[C@@H](O)C[C@]12O (stereo not given in full) | 339% (active) |
| C[C@]12CCC3C(CC[C@H]4C[C@@H](O)CC[C@]34C)C1CC[C@@H]2O (stereo not given in full) | -9.92% (inactive) |
